Results on 30 compounds are retold here after PubChem BioAssay (NCATS).

Values without a mark were called inactive. Results filed as inconclusive are left out. The source made the active and inactive calls. Unless noted, calls follow the shape of the dose curve; as a rule, active = well fitted curve in the direction sought with a large enough effect; inconclusive = small, poorly fitted or top-dose-only effect, or another doubt; inactive = no such curve, though single readings can be large; an effect the other way counts as inactive or inconclusive. Residues, ends and D or L forms follow the SMILES beside them. *: point of attachment. Cbz = O=C(OCc1ccccc1)*

Assay [1] addresses Voltage-gated inwardly rectifying potassium channel KCNH2 (Homo sapiens) (UniProt Q12809). The assay is described as follows: qHTS Assay for Small Molecule Inhibitors of the Human hERG Channel Activity (AID 588834).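 Also: lower thallium flux fluorescence means stronger hERG block; nearly all actives have a fitted effect of over 50% in size.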 Also: potency is read from the fitted curve at half-maximal effect. The method in brief: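 Step 1: BacMam hERG transduction of U2OS, 4 hrs RT. Step 2: overnight 37 °C, plate 2000 cells/well, 4 hr. Step 3: FluxOR load, compound 10 min, stimulate, read fluorescence.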
Background: Quantitative high-throughput screening tests each substance at several concentrations.

Assay [2] addresses Glutaminase kidney isoform, mitochondrial (Homo sapiens) (UniProt O94925). The assay is described as follows: qHTS for Inhibitors of Glutaminase (GLS): LOPAC Validation (AID 624146). Also: nearly all actives have a fitted effect of over 60% in size. Also: potency is read from the fitted curve at half-maximal effect. The method in brief:
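Two-point fluorescence kinetic (t0, 30 min RT) for hKGA; glutamate detected via glutamate oxidase–HRP–Amplex Red. Substrate: 1 mM L-glutamine solution; buffer 45 mM KH2PO4, pH 8.2.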

Assay [3] can be described thus: qHTS of Trypanosoma Brucei Inhibitors: LOPAC Validation (AID 624147). Also: 0% is about no effect. The method in brief: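 Assay buffer: 50 mM TEA pH 7.2, 100 mM KCl, 10 mM MgCl2, 0.05% BSA, 0.01% Tween-20. Pyruvate kinase from T. brucei plus substrate met compound, then ADP (130 uM final). Luminescence was read post 45 min RT.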
The target of assay [4] is Glucagon-like peptide 1 receptor (Homo sapiens) (UniProt P43220). The assay is described as follows: qHTS of GLP-1 Receptor Agonists: LOPAC Validation (AID 624148).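 Also: luminescence from a luciferase reporter switched on by cAMP; 0% is about no effect; higher luminescence signal means agonism.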 The method in brief: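 Agonism scored as increased luciferase luminescence driven by cAMP in HEK293 clones carrying GLP-1R. Cells settled 12 hours, received compound for 4-6 hr at 37 deg C, 5% CO2, and were read after 12 min detection reagent at RT.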

Assay [5] in a line: qHTS of Nrf2 Activators: LOPAC Validation (AID 624149). Also: 0% is about no effect. The method in brief:
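Luciferase signal from ARE activation, read with Steady-Glo after 30 min at room temperature. Compounds were pin-transferred onto AREc32_Fluc cells (1000/well, OPTI-MEM/5% FBS, seeded overnight) and left 24 hr at 37 deg C.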

A short description of assay [6]: HTS Assay for Allosteric Antagonists of the Human D2 Dopamine Receptor: Hit Validation in HTRF (AID 624455).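 Also: stable D1 dopamine receptor cell line scored for blocking the D1 response; % is scaled to controls: 0 for no effect and ±100 for the full control effect.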 The method in brief: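 Inhibition of the D1-mediated response was measured by HTRF. Cells used were a line stably expressing the D1 dopamine receptor.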
Assay [7] in a line: qHTS assay for small molecule activators of the p53 signaling pathway (AID 651743; active = well fitted activation curve with a large enough effect in the signal ratio, not every such curve was filed as active; the % refers to the signal ratio; also: series mostly up to about 92 µM; % of control where 0% means no effect). The conditions noted are these: HCT-116 p53RE-bla, beta-lactamase FRET ratio, 16 h; stronger effect = higher value. The method in brief:
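After 16 hours compound treatment at 37 C, HCT-116 cells stably expressing p53RE-driven beta-lactamase were loaded with LiveBLAzer B/G FRET substrate for 2 hours at room temperature. Fluorescence intensity served as the p53 activation read-out.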

Assay [8] is described as follows: qHTS assay for small molecule activators of the nuclear factor-kappa B (NF-kB) signaling pathway (AID 651749; active = well fitted activation curve with a large enough effect in the signal ratio; the % refers to the signal ratio; also: series mostly up to about 77 µM; % of control where 0% means no effect). The conditions noted are these: NF-kB-bla ME-180 cells, beta-lactamase FRET ratio, 16 h; stronger effect = higher value. The method in brief:
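Activation measured after 16 hr compound treatment at 37C, 5% CO2, of 2,000 ME-180 cells/well stably expressing an NF-kB response element–driven beta-lactamase reporter, via FRET-disruption fluorescence.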

For assay [9], the target named is Tumor necrosis factor (Homo sapiens) (UniProt P01375). Kind of assay: qHTS assay to identify small molecules that stimulate Tumor Necrosis Factor-alpha (TNF-alpha) secretion (AID 651757; active = well fitted curve in the direction sought with a large enough effect in the signal ratio; the % refers to the signal ratio; also: 0% is about no effect). The method in brief: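 Secreted TNF-alpha quantified by TR-FRET sandwich of two labeled anti-TNF-alpha antibodies, incubated 3 hr at room temperature. Preceded by 17 hr, 37 C compound treatment of THP-1 cells at 3000 cells/well.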

Assay [10] in a line: qHTS assay to identify small molecules that stimulate interleukin-8 (IL-8) secretion (AID 651758; active = well fitted activation curve with a large enough effect in the signal ratio; the % refers to the signal ratio; also: 0% is about no effect). The method in brief: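 Secreted IL-8 measured homogeneously by TR-FRET (two labelled anti-IL-8 antibodies, 1-3 h at room temperature) after a 16 h, 37 C compound treatment of THP-1 cells at 2000 cells/well.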
Assay [11] can be described thus: qHTS assay for environmental chemicals that activate the Aryl hydrocarbon Receptor (AhR) signaling pathway (AID 651777). Also: % of control where 0% means no effect; nearly all actives have a fitted effect of over 15% in size. The conditions noted are these: 1A2-DRE human hepatoma cells, luciferase, 24 h; stronger effect = higher value. The method in brief:
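Stable CYP1A2 promoter/DRE-luciferase human hepatoma line treated 24 hr; One-Glo luminescence, 30 min RT.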

The target of assay [12] is Peroxisome proliferator-activated receptor alpha (Homo sapiens) (UniProt Q07869). Kind of assay: qHTS assay for small molecule agonists of the peroxisome proliferator-activated receptor alpha (PPARalpha) signaling pathway (AID 651778). Also: % of control where 0% means no effect. The conditions noted are these: PathHunter PPARalpha complementation, chemiluminescence, 6 h; max response: stronger effect = higher value. The method in brief:
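Chemiluminescence from complemented enzyme reported PPARalpha activation in cells after 6 hr of compound treatment at 37 C. The detection reagent was incubated for 60 min at room temperature, and compounds were scored as agonists.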

Glutaminase kidney isoform, mitochondrial (Homo sapiens), sequence (O94925 whole entry, looked up, canonical isoform): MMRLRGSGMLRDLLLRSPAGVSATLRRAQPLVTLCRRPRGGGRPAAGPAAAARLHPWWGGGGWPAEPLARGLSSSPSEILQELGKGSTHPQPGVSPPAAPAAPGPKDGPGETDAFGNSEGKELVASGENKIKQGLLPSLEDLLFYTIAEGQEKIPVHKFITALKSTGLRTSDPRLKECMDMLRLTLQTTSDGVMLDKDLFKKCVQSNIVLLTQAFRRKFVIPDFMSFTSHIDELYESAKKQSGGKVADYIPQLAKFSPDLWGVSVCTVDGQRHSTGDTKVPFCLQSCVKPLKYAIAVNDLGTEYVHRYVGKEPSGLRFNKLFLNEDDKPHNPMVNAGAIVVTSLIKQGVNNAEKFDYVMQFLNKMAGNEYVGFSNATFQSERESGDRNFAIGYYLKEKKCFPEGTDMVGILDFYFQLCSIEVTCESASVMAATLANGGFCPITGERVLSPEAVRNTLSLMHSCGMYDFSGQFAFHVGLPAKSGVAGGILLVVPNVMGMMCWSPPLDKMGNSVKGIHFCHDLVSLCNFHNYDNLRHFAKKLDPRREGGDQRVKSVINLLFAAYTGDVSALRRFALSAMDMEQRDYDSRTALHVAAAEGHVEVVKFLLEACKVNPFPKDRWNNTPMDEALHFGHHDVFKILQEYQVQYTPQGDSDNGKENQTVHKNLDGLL
Voltage-gated inwardly rectifying potassium channel KCNH2 (Homo sapiens), sequence (Q12809 whole entry, looked up): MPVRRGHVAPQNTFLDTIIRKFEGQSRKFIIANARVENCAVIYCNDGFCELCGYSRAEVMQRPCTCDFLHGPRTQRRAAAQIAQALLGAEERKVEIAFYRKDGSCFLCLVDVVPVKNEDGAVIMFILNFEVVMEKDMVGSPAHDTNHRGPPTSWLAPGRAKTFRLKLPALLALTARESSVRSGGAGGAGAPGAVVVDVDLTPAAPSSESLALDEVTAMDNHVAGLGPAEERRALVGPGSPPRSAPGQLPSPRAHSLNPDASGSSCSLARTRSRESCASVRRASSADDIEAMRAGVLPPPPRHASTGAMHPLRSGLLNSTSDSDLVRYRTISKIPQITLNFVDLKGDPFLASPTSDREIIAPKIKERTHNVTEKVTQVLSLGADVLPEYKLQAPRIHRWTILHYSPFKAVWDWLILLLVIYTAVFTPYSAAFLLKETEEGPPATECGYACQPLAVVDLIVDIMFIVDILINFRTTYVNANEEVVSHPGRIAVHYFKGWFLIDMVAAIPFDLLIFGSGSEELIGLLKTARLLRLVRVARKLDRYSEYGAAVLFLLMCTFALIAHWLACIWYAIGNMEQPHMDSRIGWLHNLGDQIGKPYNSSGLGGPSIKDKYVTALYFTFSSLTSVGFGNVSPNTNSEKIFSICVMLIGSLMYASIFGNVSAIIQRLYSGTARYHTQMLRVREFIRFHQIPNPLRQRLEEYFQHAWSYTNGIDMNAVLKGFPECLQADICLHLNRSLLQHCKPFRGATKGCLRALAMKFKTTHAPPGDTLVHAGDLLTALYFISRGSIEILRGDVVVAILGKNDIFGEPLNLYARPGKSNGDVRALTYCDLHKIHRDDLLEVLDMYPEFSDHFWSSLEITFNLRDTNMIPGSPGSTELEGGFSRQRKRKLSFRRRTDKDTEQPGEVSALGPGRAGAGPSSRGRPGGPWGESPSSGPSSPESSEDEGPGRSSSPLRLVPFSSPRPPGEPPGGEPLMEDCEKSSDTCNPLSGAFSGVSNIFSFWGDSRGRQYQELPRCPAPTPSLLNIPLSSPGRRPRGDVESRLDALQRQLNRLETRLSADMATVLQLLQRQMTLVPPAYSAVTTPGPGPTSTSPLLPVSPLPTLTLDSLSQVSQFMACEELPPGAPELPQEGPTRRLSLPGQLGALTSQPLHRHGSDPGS
Glucagon-like peptide 1 receptor (Homo sapiens), sequence (P43220 whole entry, looked up): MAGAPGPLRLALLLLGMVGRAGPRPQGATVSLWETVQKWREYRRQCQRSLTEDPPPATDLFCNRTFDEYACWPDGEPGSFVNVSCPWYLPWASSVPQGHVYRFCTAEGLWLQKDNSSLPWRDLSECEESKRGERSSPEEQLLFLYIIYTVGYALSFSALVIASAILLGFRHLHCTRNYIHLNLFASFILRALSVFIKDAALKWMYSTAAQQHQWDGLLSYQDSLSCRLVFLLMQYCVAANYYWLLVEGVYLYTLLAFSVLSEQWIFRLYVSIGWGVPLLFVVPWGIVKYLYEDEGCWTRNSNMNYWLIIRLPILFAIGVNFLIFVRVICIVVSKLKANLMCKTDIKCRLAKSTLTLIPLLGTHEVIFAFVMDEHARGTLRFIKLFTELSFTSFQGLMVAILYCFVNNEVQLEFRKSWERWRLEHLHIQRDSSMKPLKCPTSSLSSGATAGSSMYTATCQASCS
Peroxisome proliferator-activated receptor alpha (Homo sapiens), sequence (Q07869 whole entry, looked up): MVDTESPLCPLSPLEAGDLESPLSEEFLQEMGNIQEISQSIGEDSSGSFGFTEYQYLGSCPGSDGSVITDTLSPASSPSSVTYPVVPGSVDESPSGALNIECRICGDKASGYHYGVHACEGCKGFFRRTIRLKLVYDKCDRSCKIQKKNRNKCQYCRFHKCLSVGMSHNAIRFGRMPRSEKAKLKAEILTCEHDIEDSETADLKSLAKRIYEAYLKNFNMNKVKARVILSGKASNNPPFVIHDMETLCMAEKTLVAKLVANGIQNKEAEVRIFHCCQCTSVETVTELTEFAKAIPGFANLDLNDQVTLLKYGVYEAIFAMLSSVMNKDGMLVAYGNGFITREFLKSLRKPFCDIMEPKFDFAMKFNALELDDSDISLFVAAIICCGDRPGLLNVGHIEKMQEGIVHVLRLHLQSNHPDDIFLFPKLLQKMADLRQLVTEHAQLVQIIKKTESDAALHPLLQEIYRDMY
Tumor necrosis factor (Homo sapiens), sequence (P01375 whole entry, looked up): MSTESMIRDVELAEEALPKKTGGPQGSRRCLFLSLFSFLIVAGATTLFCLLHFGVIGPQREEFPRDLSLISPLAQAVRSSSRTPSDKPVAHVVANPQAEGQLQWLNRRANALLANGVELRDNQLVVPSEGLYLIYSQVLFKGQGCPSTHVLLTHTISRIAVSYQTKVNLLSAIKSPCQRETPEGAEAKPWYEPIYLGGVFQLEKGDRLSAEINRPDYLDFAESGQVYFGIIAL

As to `CC1CNCCN1S(=O)(=O)c1cccc2cnccc12` (stereo unspecified), the Potency result in assay [1], in [2], in [3], in assay [4], in assay [5] and in assay [6] was “inactive” throughout.

Consider `O=C(O)C1CCNCC1`, for which the Potency entry in [1], in assay [2], in [3], in assay [4], in [5] and in assay [6] was “inactive” throughout.

Take `O=C(OCCN1CCOCC1)C1(c2ccccc2)CCCCC1`: the Potency result in assay [1], in [2], in assay [3], in assay [4], in assay [5] and in assay [6] was “inactive” throughout.

For the compound `NC(N)=N[C@@H](CCC(=O)O)C(=O)O`, the Potency entry in [1], in [2], in assay [3], in assay [4], in [5] and in [6] was “inactive” each time.

In the case of `CC(C)(C)NCC(O)COc1cccc2[nH]c(=O)[nH]c12` (stereo unspecified), the Potency result in assay [1], in assay [2], in assay [3], in [4], in assay [5] and in [6] was “inactive” in each case.

Turning to `O=c1[nH]c2ccccc2c2ccccc12`, the Potency entry in assay [1], in [2], in assay [3], in assay [4], in assay [5] and in [6] was “inactive” throughout.

As to `CCCn1c(=O)c2[nH]c(-c3ccc(S(=O)(=O)O)cc3)nc2n(CCC)c1=O`, the Potency result in assay [1], in [2], in [3], in assay [4], in assay [5] and in assay [6] was “inactive” in each case.

As to `CCN(CC)CCCCCCCCOC(=O)c1cc(OC)c(OC)c(OC)c1`, the Potency in assay [1] is 11200 nM (active). Also, the Potency result in assay [2], in assay [3], in [4], in [5] and in assay [6] was “inactive” in each case.

For `COc1cc(CC(=O)O)ccc1O`, the Potency entry in assay [1], in assay [3], in [4], in assay [5] and in [6] was “inactive” throughout. Moreover, the Potency in [2] is 2820 nM (active).

For the compound `Nn1nnc2ccccc21`, the Potency entry in assay [1], in [2], in assay [3], in [4], in assay [5] and in [6] was “inactive” throughout.

Consider `Cn1c(=O)c2[nH]c(C3CCCC3)nc2n(C)c1=O`, for which the Potency result in [1], in [2], in assay [3], in assay [4], in assay [5] and in assay [6] was “inactive” in each case.

On to `O=C(O)CCC(=O)N1CCCC1C(=O)O` (stereo unspecified), for which the Potency result in assay [1], in assay [2], in [3], in assay [4], in [5] and in assay [6] was “inactive” throughout.

With `N=C(N)SCCN`, the Potency entry in assay [1], in assay [2], in [3], in [4], in assay [5] and in [6] was “inactive” in each case.

Regarding `COc1ccccc1N1CCN(CCCCN2C(=O)c3ccccc3C2=O)CC1`, the Potency in [1] was 2240 nM (active). Further, the Potency entry in assay [2], in [3], in [4], in assay [5] and in [6] was “inactive” each time.

In the case of `CCCCCCC/C=C\CCCCCCCCC(=O)O`, the Potency entry in assay [1], in assay [2], in assay [3], in [4], in assay [5] and in assay [6] was “inactive” each time.

For the compound `O=[N+]([O-])c1cccc2cn[nH]c12`, the Potency entry in assay [1], in [2], in assay [3], in assay [4], in assay [5] and in assay [6] was “inactive” throughout.

Regarding `CSC(=N)N`, the Potency result in assay [1], in assay [2], in assay [3], in [4], in assay [5] and in assay [6] was “inactive” in each case.

With `NC(N)=NC(N)=Nc1cccc(Cl)c1`, in assay [1], the Potency was 8910 nM (active). The Potency result in assay [2], in [3], in assay [4], in assay [5] and in assay [6] was “inactive” in each case.

For `CC(=O)NCCc1c[nH]c2ccc(O)cc12`, the Potency entry in assay [1], in assay [3], in [4], in assay [5] and in assay [6] was “inactive” in each case. Also, the Potency in assay [2] is 1000 nM (active).

For `NC(=O)c1cc[n+](CC2=C(C(=O)O)N3C(=O)[C@@H](NC(=O)[C@@H](c4ccccc4)S(=O)(=O)[O-])[C@H]3SC2)cc1`, the Potency result in [1], in [2], in [3], in assay [4], in assay [5] and in [6] was “inactive” each time.

On to `CC(C)C[C@H](NC(=O)C1OC1C(=O)O)C(=O)NCCCCN=C(N)N` (stereo partly specified), for which the Potency result in [1], in assay [2], in assay [3], in assay [4], in [5] and in [6] was “inactive” in each case.

Regarding `CNCCNS(=O)(=O)c1cccc2cnccc12`, the Potency result in [1], in assay [2], in [3], in assay [4], in [5] and in [6] was “inactive” in each case.

With `O=C(O)c1ccccc1Nc1ccccc1`, the Potency result in assay [1], in assay [2], in assay [3], in assay [4], in assay [5] and in [6] was “inactive” throughout.

As to `CC(C)[C@H](NC(=O)OCc1ccccc1)C(=O)N[C@H](C=O)Cc1ccccc1` (Cbz-Val-Phe-aldehyde), the Potency result in assay [1], in assay [2], in [3], in assay [4], in [5] and in [6] was “inactive” in each case.

With `CC(N)(Cc1ccc(O)c(O)c1)C(=O)O` (stereo unspecified), the Potency result in assay [1], in assay [2], in assay [3], in [4], in [5] and in [6] was “inactive” throughout.

Take `Cc1nc(N=Nc2ccc(C(=O)O)cc2)c(COP(=O)(O)O)c(C=O)c1O`: the Potency result in [1], in [2], in [3], in [5] and in assay [6] was “inactive” in each case.

`Cc1ccc([N+](=O)[O-])cc1S(=O)(=O)N(C)C`: the Potency result in assay [1], in assay [2], in assay [3], in assay [5] and in assay [6] was “inactive” each time.

With `O=C(O)C1=CCNCC1`, the Potency result in assay [1], in assay [2], in assay [3], in [5] and in [6] was “inactive” throughout.

Regarding `COc1ccc(-c2ccc(N)[n+](CCCC(=O)O)n2)cc1`, the Potency result in assay [1], in assay [2], in [3] and in assay [5] was “inactive” throughout.

As for `CC(=O)C(C)=O`, the Potency entry in assay [1], in [2], in assay [3], in assay [4], in assay [5] and in assay [6] was “inactive” each time. For the same compound, the activation in [7] is -1.05%; in assay [8], -1.05%; in [11], -0.684%. For the same compound, the outcome in assay [9] and in assay [10] was inactive. The max response in assay [12] is -2.24%.
